Reference: PubChem BioAssay (EPA / NIEHS)
Activity calls are given as the source filed them. How the source made its calls: active means hit-call score of the fitted dose curve at least 0.9, where 1 is the maximum; inactive means score below 0.9.

Columns and labels:
[1] = molecular target: Paired box protein Pax-6 (Homo sapiens) (UniProt P26367); test: ATG_Pax6_CIS: Attagene CIS-FACTORIAL HepG2 Assay for human Paired Box 6 (PAX6) (AID 2282956); conditions: HepG2 CIS-FACTORIAL PAX6 reporter transcription, RNA readout; actives raise or lower the signal
How it was run: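 Readout: reporter transcript fluorescence after RT-PCR and capillary electrophoresis. Cells: HepG2, transiently transfected with cis-regulated MRTUs. Exposure 24 h. Gain or loss of signal fitted bidirectionally relative to DMSO.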

[2] = ATG_PXRE_CIS: Attagene CIS-FACTORIAL HepG2 Assay for human Pregnane X Receptor Element (PXRE) (AID 2282957); conditions: HepG2 Attagene CIS-FACTORIAL PXRE reporter, mRNA; actives raise or lower the signal
How it was run: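 Fluorescent capillary electrophoresis of amplified reporter cDNA gave the signal, collected 24 h after dosing HepG2 cells that held transfected cis-element reporter constructs.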

[3] = ATG_RORE_CIS: Attagene CIS-FACTORIAL HepG2 Assay for human RAR-related Orphan Receptor Element (RORE) (AID 2282959); conditions: HepG2 Attagene cis-factorial RORE reporter, mRNA; actives raise or lower the signal
How it was run: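 A 24-hour exposure of transfected HepG2 hepatoma cells precedes RNA isolation and reporter RT-PCR. Labeled products are digested with HpaI and resolved by capillary electrophoresis, with gain or loss of signal scored relative to DMSO.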

[4] = ATG_Sox_CIS: Attagene CIS-FACTORIAL HepG2 Assay for human SRY-box transcription factor (SOX) (AID 2282960); conditions: HepG2 Attagene cis-factorial SOX reporter, mRNA; actives raise or lower the signal
How it was run: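 HepG2, cis reporter units, 24 h exposure. Reporter mRNA: RT-PCR → FAM labelling → HpaI → CE fluorescence. Bidirectional fit vs DMSO.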

[5] = molecular target: Transcription factor Sp1 (Homo sapiens) (UniProt P08047); test: ATG_Sp1_CIS: Attagene CIS-FACTORIAL HepG2 Assay for human Specificity Protein 1 (Sp1) (AID 2282961); conditions: HepG2 Sp1 cis-reporter transcription, actives raise or lower the signal
How it was run: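 Liver-derived HepG2 cells, cis-element reporter library, 24 h treatment; RNA isolated, cDNA amplified with reporter-specific primers, FAM-labeled fragments sized on capillary analyzer. DMSO baseline, bidirectional curve fit.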

[6] = ATG_SREBP_CIS: Attagene CIS-FACTORIAL HepG2 Assay for human Sterol Regulatory Element Binding (SREBP) (AID 2282962); conditions: HepG2 Attagene cis-factorial SREBP reporter, mRNA; actives raise or lower the signal
How it was run: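 Readout: fluorescent reporter-transcript peaks resolved by capillary electrophoresis after RT-PCR. Cells were human HepG2 carrying transfected cis-promoter reporter constructs, dosed for 24 h. Gain or loss of signal was fitted against DMSO controls.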

[7] = molecular target: Signal transducer and activator of transcription 3 (Homo sapiens) (UniProt P40763); test: ATG_STAT3_CIS: Attagene CIS-FACTORIAL HepG2 Assay for human Signal Transducer and Activator of Transcription 3 (STAT3) (AID 2282963); conditions: HepG2, Attagene cis-factorial STAT3 reporter transcription; actives raise or lower the signal
How it was run: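 Readout: fluorescent reporter mRNA fragments resolved by capillary electrophoresis. Setup: HepG2 transfected with MRTUs reporting endogenous transcription-factor activity, dosed 24 h. Gain or loss of signal fitted bidirectionally against DMSO control.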

[8] = ATG_TA_CIS: Attagene CIS-FACTORIAL HepG2 Assay for human TA Basal Promoter (AID 2282964); conditions: HepG2 Attagene CIS-factorial TA basal promoter reporter; actives raise or lower the signal
How it was run: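 Multiplexed mRNA reporter assay, HepG2, 24 h. Reporter cDNA amplified, 6-FAM primer-extended, HpaI-cut, CE-sized; DMSO = negative control and baseline.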

[9] = ATG_TCF_b_cat_CIS: Attagene CIS-FACTORIAL HepG2 Assay for human T-Cell-Factor with beta-catenin (TCF/b-cat) (AID 2282965); conditions: HepG2 TCF/beta-catenin cis-reporter transcription, actives raise or lower the signal
How it was run: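 HepG2 cells transiently transfected with cis-promoter-driven multiplexed reporter units; reporter mRNA measured 24 h after dosing by RT-PCR, FAM labelling, HpaI digestion and capillary electrophoresis. Bidirectional fitting relative to DMSO baseline.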

[10] = ATG_PPRE_CIS: Attagene CIS-FACTORIAL HepG2 Assay for human Peroxisome Proliferator-activated Response Element (PPRE) (AID 2282958); conditions: HepG2 PPRE cis-element reporter, Attagene transcription factor profiling; actives raise or lower the signal
How it was run: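 PPRE activity in HepG2: transient cis-reporter transfection, 24 h compound incubation, reporter mRNA by RT-PCR and CE fluorescence; gain/loss fitted against DMSO.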

Measured: AC50

Sequence of Paired box protein Pax-6 (Homo sapiens) (P26367 whole entry, looked up): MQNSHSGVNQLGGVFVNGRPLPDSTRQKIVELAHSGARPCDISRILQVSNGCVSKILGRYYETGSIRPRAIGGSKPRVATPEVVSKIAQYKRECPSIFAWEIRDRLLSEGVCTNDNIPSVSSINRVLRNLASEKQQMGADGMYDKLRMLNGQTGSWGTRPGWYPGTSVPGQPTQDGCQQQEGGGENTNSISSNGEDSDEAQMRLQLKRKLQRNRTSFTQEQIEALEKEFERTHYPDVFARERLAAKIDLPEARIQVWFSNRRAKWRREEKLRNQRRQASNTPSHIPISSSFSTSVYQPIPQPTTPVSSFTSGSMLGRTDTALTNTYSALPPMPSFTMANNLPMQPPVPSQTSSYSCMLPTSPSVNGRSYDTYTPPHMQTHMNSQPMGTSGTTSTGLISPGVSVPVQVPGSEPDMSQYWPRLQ
Sequence of Signal transducer and activator of transcription 3 (Homo sapiens) (P40763 whole entry, looked up, the tested form may be a part): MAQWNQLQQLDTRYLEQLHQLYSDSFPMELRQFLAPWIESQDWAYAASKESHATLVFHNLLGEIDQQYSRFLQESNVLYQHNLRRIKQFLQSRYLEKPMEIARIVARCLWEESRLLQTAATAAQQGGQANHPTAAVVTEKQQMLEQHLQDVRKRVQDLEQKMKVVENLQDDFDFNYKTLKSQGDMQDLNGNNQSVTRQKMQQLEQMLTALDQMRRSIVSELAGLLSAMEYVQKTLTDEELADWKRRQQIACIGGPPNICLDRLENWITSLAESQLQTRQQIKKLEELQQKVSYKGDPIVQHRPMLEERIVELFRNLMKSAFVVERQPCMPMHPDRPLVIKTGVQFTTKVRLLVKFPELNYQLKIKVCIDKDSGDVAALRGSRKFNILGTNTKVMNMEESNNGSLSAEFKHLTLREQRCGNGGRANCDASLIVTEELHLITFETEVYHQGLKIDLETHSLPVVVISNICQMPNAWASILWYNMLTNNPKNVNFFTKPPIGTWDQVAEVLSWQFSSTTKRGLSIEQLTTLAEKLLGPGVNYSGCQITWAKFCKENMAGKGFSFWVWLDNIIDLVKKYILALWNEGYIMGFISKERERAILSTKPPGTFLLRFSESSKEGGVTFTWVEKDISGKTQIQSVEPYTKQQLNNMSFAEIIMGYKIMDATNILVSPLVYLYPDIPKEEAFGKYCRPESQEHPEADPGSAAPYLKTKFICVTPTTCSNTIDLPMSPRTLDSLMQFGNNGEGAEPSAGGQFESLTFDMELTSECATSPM
Sequence of Transcription factor Sp1 (Homo sapiens) (P08047 whole entry, looked up, the tested form may be a part): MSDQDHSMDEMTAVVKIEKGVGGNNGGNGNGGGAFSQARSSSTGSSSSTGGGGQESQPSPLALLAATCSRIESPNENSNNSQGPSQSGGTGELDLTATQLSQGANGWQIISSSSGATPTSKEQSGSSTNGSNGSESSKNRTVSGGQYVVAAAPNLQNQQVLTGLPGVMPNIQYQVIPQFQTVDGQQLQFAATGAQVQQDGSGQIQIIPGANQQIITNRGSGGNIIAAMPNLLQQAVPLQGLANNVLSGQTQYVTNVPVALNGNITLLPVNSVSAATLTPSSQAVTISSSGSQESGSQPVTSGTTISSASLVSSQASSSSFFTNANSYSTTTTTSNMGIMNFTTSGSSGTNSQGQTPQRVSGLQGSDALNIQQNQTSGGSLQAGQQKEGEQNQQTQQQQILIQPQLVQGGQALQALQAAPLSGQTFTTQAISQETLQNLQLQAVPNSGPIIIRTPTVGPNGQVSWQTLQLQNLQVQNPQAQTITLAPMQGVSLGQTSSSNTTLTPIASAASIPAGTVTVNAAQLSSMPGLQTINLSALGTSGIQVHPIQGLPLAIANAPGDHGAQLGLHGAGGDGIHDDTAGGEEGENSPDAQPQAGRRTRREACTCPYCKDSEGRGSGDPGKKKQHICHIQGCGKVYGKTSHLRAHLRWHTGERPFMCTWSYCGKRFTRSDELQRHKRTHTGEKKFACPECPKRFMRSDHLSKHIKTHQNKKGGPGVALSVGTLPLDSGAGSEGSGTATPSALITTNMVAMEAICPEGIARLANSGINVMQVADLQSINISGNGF

NC(CO)(CO)CO
active: [2] 42 µM
not listed: [10]
inactive: all other assays above

CCCCCCCCCCC=CC#N
active: [2] 27.5 µM
not listed: [3]
inactive: all other assays above

CC(=O)OC1C2(C)CCC(C2)C1(C)C (stereo unspecified)
not listed: [3]
inactive: all other assays above

CC(CC=O)c1ccccc1 (stereo unspecified)
active: [2] 4.15 µM
not listed: [3] | [5]
inactive: all other assays above

C=C[C@](C)(O)CC[C@@H]1[C@@]2(C)CCCC(C)(C)[C@@H]2CC[C@@]1(C)O
active: [2] 0.357 µM
not listed: [3]
inactive: all other assays above

CCCCC(CC)COCC1CO1 (stereo unspecified)
not listed: [10]
inactive: all other assays above

Cn1c(=O)[nH]c2ncn(C)c2c1=O
not listed: [3] | [4]
inactive: all other assays above

O=C1CCCCCCCCCCC(=O)OCCO1
not listed: [10]
inactive: all other assays above

O=C(O)C(c1ccc(Cl)cc1)c1ccc(Cl)cc1
active: [2] 62.7 µM
not listed: [10]
inactive: all other assays above

CCO[Si](C)(OCC)OCC
not listed: [10]
inactive: all other assays above

CC(C)C(=O)C(C)C
active: [1] 42.4 µM | [4] 19.5 µM | [9] 61.5 µM
not listed: [3]
inactive: all other assays above

CC1OC1C1CCC2(C)OC2C1 (stereo unspecified)
active: [2] 36.7 µM
not listed: [10]
inactive: all other assays above

C=CC(=O)OCCOC(=O)C=C
active: [1] 14.9 µM | [2] 26.5 µM | [3] 27.3 µM | [5] 25.3 µM | [9] 26.7 µM
inactive: [4] | [6] | [7] | [8]

C1CN(SSN2CCOCC2)CCO1
not listed: [3] | [4]
inactive: all other assays above

N[C@H]1C(O)O[C@H](CO)[C@H](O)[C@@H]1O (stereo partly specified)
not listed: [10]
inactive: all other assays above

O=C(O)CC(C(=O)O)C(CC(=O)O)C(=O)O (stereo unspecified)
inactive: [1] | [2] | [10] | [6] | [7] | [9]

CCCCCCCCCCCCCCCCCC#N
not listed: [10]
inactive: all other assays above

c1cc(C(c2ccc(OCC3CO3)cc2)C(c2ccc(OCC3CO3)cc2)c2ccc(OCC3CO3)cc2)ccc1OCC1CO1 (stereo unspecified)
active: [1] 34.4 µM | [2] 7.01 µM | [5] 31.8 µM | [8] 72.2 µM | [9] 36.8 µM
inactive: [10] | [4] | [6] | [7]

CC1=NC(C)OC1C (stereo unspecified)
active: [2] 7.08 µM | [9] 100 µM
not listed: [10]
inactive: all other assays above

COc1ccc(-c2coc3cc(O)ccc3c2=O)cc1
active: [2] 11.3 µM
not listed: [3]
inactive: all other assays above

Oc1ccc(Cl)cc1Cc1cc(Cl)ccc1O
active: [1] 11.1 µM | [10] 4.48 µM | [6] 7.54 µM | [9] 18.8 µM
inactive: [2] | [5] | [7] | [8]

COc1ccc(NC(C)=O)cc1N
not listed: [3]
inactive: all other assays above

ON(Cc1ccccc1)Cc1ccccc1
active: [2] 41.6 µM
not listed: [3]
inactive: all other assays above

O=C(Nc1ccccc1SSc1ccccc1NC(=O)c1ccccc1)c1ccccc1
active: [2] 4.44 µM | [3] 2.56 µM
not listed: [10]
inactive: all other assays above

C=C(C)c1cccc(C(C)(C)N=C=O)c1
active: [2] 0.0919 µM
not listed: [10]
inactive: all other assays above

O=C(C(Cl)Cl)N1CCOC12CCCCC2
active: [1] 13.1 µM
not listed: [3] | [8]
inactive: all other assays above
